PubChem BioAssay AID1053117 (Broad Institute, 2014)
Potency and affinity values are given separately. Active and inactive are the calls of the source.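 Rule for the calls: active = compounds lowering cell ATP signal with a fitted half-effect dose at most twice the top valid dose; inconclusive = flat curve with 30 to 70% signal loss, or bad fit; inactive = wrong direction, flat within 30%, or weaker than limit.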

Assay: HEK293 cell cytotoxicity, dose response, cytotoxicity control, cherry-picks, set 5 (AID 1053117);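 note: more negative means greater loss of ATP signal and more cytotoxicity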
Conditions: HEK293T viability, CellTiter-Glo ATP luminescence, 72 h; series mostly up to 26 µM

SMILES	outcome
O=C(C[C@@H]1C[C@@H]2c3cc(NC(=O)c4ccc5c(c4)OCO5)ccc3O[C@@H]2[C@@H](CO)O1)NCc1ccc(Oc2ccccc2)cc1	inactive
O=C(CCNS(=O)(=O)c1cccc2nonc12)NC1CCCc2ccccc21 (stereo not drawn)	inactive
C[C@@H]1CN([C@@H](C)CO)C(=O)c2cc(NC(=O)CCCN(C)C)ccc2O[C@@H]1CN(C)Cc1ccc(-c2ccccc2)cc1	inactive
c1ccc2[nH]c(SCc3cn4cccnc4n3)nc2c1	inactive
C[C@H](O)C#Cc1ccc2c(c1)O[C@H](CN(C)C)[C@H](C)CN([C@@H](C)CO)S2(=O)=O	inactive
CO[C@@H]1CN(C)C(=O)c2ccc(NC(=O)c3ccc(-c4ccccc4)cc3)cc2OC[C@@H](C)NC[C@@H]1C	inactive
COc1ccc(CN(C2CCCC2)S(=O)(=O)c2ccc(-n3cnnn3)cc2)cc1OC	inactive
CC1CN(C(=O)c2cc3c(=O)n4ccccc4nc3n2C)CC(C)O1 (stereo not drawn)	inactive
COCC(=O)Nc1ccc2c(c1)C(=O)N(C)[C@H]1CC[C@H](CC(=O)NCc3ccccc3Cl)O[C@H]1CO2	inactive
Cc1oc2ccc(O)cc2c1C(=O)c1ccc(Br)cc1	inactive
C[C@H]1CN([C@@H](C)CO)C(=O)c2cccc(NC(=O)Nc3ccc(C(F)(F)F)cc3)c2O[C@H]1CN(C)C(=O)Nc1cccc2ccccc12	inactive
CN(C)c1ccc(-c2ccnc3c2CC(C)(C(=O)NCC2CC2)O3)cc1 (stereo not drawn)	inactive
C[C@@H]1CN([C@H](C)CO)C(=O)c2cc(-c3ccccc3)cnc2O[C@@H]1CN(C)C(=O)c1cccc(F)c1	inactive
C[C@H](O)C#Cc1ccc2c(c1)O[C@H](CN(C)C)[C@H](C)CN([C@H](C)CO)S2(=O)=O	inactive
C[C@@H]1CN([C@@H](C)CO)C(=O)c2cc(NC(=O)CCCN(C)C)ccc2O[C@H]1CN(C)Cc1ccc(-c2ccccc2)cc1	inactive
COCC(=O)Nc1ccc2c(c1)C(=O)N(C)[C@H]1CC[C@H](CC(=O)NCc3ccccc3Cl)O[C@@H]1CO2	inactive
C[C@@H]1CN([C@H](C)CO)C(=O)c2cccc(NC(=O)Nc3ccc(C(F)(F)F)cc3)c2O[C@H]1CN(C)C(=O)Nc1cccc2ccccc12	inactive

SMILES	outcome
CN1c2ccc(-c3ccccc3)cc2[C@H]2[C@H](CCN2C(=O)CN2CCOCC2)[C@H]1CO	inactive
C[C@@H]1CN([C@@H](C)CO)C(=O)c2cccc(NC(=O)Nc3ccc(C(F)(F)F)cc3)c2O[C@H]1CN(C)C(=O)Nc1cccc2ccccc12	inactive
COc1cccc(-c2ccc3c(c2)[C@@H]2[C@@H](CCN2S(=O)(=O)c2cccc(OC)c2)[C@@H](CO)N3)c1	inactive
COC(=O)C[C@@H]1CC[C@H]2[C@H](COc3ccc(NC(=O)Cc4cccs4)cc3C(=O)N2C)O1	inactive
O=C(CSc1nc2ncc(Cl)cc2[nH]1)c1c[nH]c2ccccc12	inactive
CN(C)C(=O)c1ccc(-c2ccc3c(c2)[C@H]2[C@H](CCN2C(=O)c2ccc(F)cc2)[C@@H](CO)N3C)cc1	inactive
O=C(Nc1cc(Sc2nc3ccccc3s2)cc([N+](=O)[O-])c1)c1ccccc1F	inactive
C[C@H](CO)N1C[C@H](C)[C@H](CN(C)Cc2ccc(-c3ccccc3)cc2)Oc2ccc(NC(=O)C3CCCCC3)cc2C1=O	inactive
COC(=O)c1c(NC(=O)CN2CCN(c3ccccc3Cl)CC2)sc(C)c1C	inactive
O=C(Nc1ccccc1F)N1C[C@H]2[C@@H](c3ccccc31)[C@H](CO)N2C(=O)C1CC1	inactive
COc1cccc(CNC(=O)CCc2nnc3ccc(NCCCN4CCCC4=O)nn23)c1	inactive
COC(=O)c1cn(CC(=O)NCc2ccco2)c2ccccc12	inactive
CC(NC(=O)CSc1ccc(S(=O)(=O)N2CCOCC2)cn1)c1ccc(Cl)cc1Cl (stereo not drawn)	inactive
O=C(Nc1ccccc1F)N1C[C@H]2[C@@H](c3ccccc31)[C@@H](CO)N2C(=O)C1CC1	inactive
O=C(CCC(=O)c1cccs1)NCc1cccnc1	inactive
Cn1cnc(S(=O)(=O)N2CCN(c3ccccc3)CC2)c1	inactive
